From PubChem BioAssay (NCI)
Compounds without any hit were thinned out: in the full panel of roughly 79,000, 15% have a hit. Active and inactive are the calls of the source. No stated cut-off is given here; in the data, active means growth inhibition above about 70%; inactive means the rest. Where a SMILES comes first, the peptide text is derived from it. The star is where a group is joined. Cbz = O=C(OCc1ccccc1)*

Legend:
[1] = NCI Yeast Anticancer Drug Screen. Data for the rad50 strain (AID 155);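 further: 0% = growth of vehicle-only cultures of the same strain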; conditions: S. cerevisiae rad50 strain growth inhibition, active compounds read high; at 50.0 µM unless noted
In short: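 DNA repair mutant yeast, compound exposure, growth read-out; inhibition is taken relative to vehicle.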

[2] = NCI Yeast Anticancer Drug Screen. Data for the mec2-1 strain (AID 157); conditions: S. cerevisiae mec2-1 strain, active compounds read high; at 50.0 µM unless noted
In short: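 Mutant yeast (mec2-1) grown with compound; growth inhibition relative to vehicle control reported.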

[3] = NCI Yeast Anticancer Drug Screen. Data for the sgs1 mgt1 strain (AID 161);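 further: 0% = growth of cultures given vehicle only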; conditions: S. cerevisiae sgs1 mgt1 strain, active compounds read high; at 50.0 µM unless noted
In short: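 Yeast cells carrying a defined DNA-repair defect were exposed to test compounds. Growth inhibition was measured relative to vehicle-treated controls.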

[4] = NCI Yeast Anticancer Drug Screen. Data for the cln2 rad14 strain (AID 165);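 further: 0% = growth equal to vehicle treated cultures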; conditions: S. cerevisiae cln2 rad14 strain, active compounds read high; at 50.0 µM unless noted
In short: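 Readout is yeast growth inhibition versus vehicle-treated controls, using a strain with cln2 and rad14 alterations exposed to compound.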

[5] = NCI Yeast Anticancer Drug Screen. Data for the bub3 strain (AID 167); conditions: S. cerevisiae bub3 mutant strain, active compounds read high; at 50.0 µM unless noted
In short: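 In this screen, a yeast mutant lacking normal mitotic checkpoint function is challenged with compound. Relative growth versus vehicle gives the inhibition value.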

[6] = NCI Yeast Anticancer Drug Screen. Data for the mlh1 rad18 strain (AID 175); conditions: S. cerevisiae mlh1 rad18 strain growth inhibition, active compounds read high; at 50.0 µM unless noted
In short: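 Genetically defined yeast (DNA repair-deficient) exposed to compounds; growth inhibition determined relative to vehicle.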

Measured: growth inhibition

CN(Cc1ccccc1)C(=O)Nc1ccc(Cl)c(Cl)c1
active: [1] 95.8% | [2] 99% | [3] 99% | [4] 97.1% | [5] 97.7% | [6] 98.5%

NC(N)=NS(=O)(=O)c1ccc(N=NC2=C(O)C(c3ccccc3)N(c3ccccc3)C2=O)cc1 (stereo unspecified)
inactive: [1] 6.35% | [2] 22.1% | [3] 35.5% | [4] 0.3% | [5] 0.45% | [6] 33%

Cc1ncc([N+](=O)[O-])n1CC(O)Cn1cnc([N+](=O)[O-])n1 (stereo unspecified)
inactive: [1] -19% | [2] -6.5% | [3] -1.75% | [4] -4.2% | [5] -4.35% | [6] -31.4%

C=CCC(O)c1ccccc1OC (stereo unspecified)
inactive: [1] 9.75% | [2] 9.25% | [3] 20.8% | [4] 5.15% | [5] -5.9% | [6] 7.95%

CC(C)C(=O)OC1(CC2CCCCN2C)CCCCC1 (stereo unspecified)
inactive: [1] -3.2% | [2] 13.7% | [3] 3.95% | [4] -5.8% | [5] 5.3% | [6] 6.85%

COc1ccc(/C=C2\CN(CCCC(=O)O)C(=O)C2=O)cc1
inactive: [1] 3.6% | [2] -7.5% | [3] 0% | [4] -6.45% | [5] 4.1% | [6] -16.7%

CC(C)=CC1C(C(=O)Oc2ccccc2C(C)C)C1(C)C (stereo unspecified)
inactive: [1] -3.8% | [2] -11.2% | [3] 2.6% | [4] -22.6% | [5] -27% | [6] 4.6%

C/C(=C\C(=O)c1ccc(Sc2ccccc2)cc1)c1ccc(Sc2ccccc2)cc1
inactive: [1] 25.1% | [2] -4.85% | [3] 6.15% | [4] -17.6% | [5] 24.1% | [6] 21.2%

CCCCCO.CCCCCO.CCCCCO.CCCCCO.[Ti]
inactive: [1] 3.45% | [2] -33% | [3] -3.3% | [4] 8.55% | [5] -20% | [6] -1.65%

CC1=C(N2CCOCC2)C(N2CCOCC2)C(C)C1=O (stereo unspecified)
inactive: [1] 16.8% | [2] -5.25% | [3] -4.8% | [4] 13.7% | [5] 9.1% | [6] 3%

O=C(N(O)c1ccccc1Cl)C(O)(c1ccccc1)c1ccccc1
inactive: [1] 28.2% | [2] 16.6% | [3] 59.1% | [4] 37% | [5] 31.4%
active: [6] 75.5%

Cc1c2cc[n+](C)c(C)c2cc2c1[nH]c1ccccc12
inactive: [1] 64.8% | [2] 19.8% | [3] 34.1% | [4] 12.8% | [5] 22.4% | [6] 37.8%

CCN(CC)CCN(CC)C(=S)Nc1ccccc1
inactive: [1] 1.75% | [2] 21.2% | [3] 23.2% | [4] -4.65% | [5] 2% | [6] 12.2%

CCCNC(=O)Oc1ccccc1C(=O)NCO
inactive: [1] -3.5% | [2] 0.4% | [3] -9.35% | [4] -14.1% | [5] 16.8% | [6] -6.4%

Cc1cc2c(c(C(=O)O)c1C)-c1cccc(Cl)c1C2=O
inactive: [1] -15.7% | [2] -2.3% | [3] -23.2% | [4] -20.2% | [5] -13.3% | [6] -27.4%

O=C1OC(/C=C/c2ccccc2)=NC/1=C\c1ccc2c(c1)OCO2
inactive: [1] -4.95% | [2] 18.9% | [3] -16.4% | [4] -21.1% | [5] -1.85% | [6] -19.8%

S=C(NC1CCCCC1)SSSSC(=S)NC1CCCCC1
inactive: [1] 15.7% | [2] 5% | [3] 22.2% | [4] 9.55% | [5] 13.9% | [6] 20.2%

CCCCCC1CC(C(C)=O)CN1c1ccc(F)cc1 (stereo unspecified)
inactive: [1] -0.95% | [2] 8.4% | [3] 11.8% | [4] 8.7% | [5] -1% | [6] -2%

COc1ccc2c3c(ccc2c1)[C@@H]1C/C(=C(\OC(C)=O)C(F)(F)F)C(=O)[C@@]1(C)CC3
inactive: [1] -0.85% | [2] -4.85% | [3] 0.4% | [4] 20.8% | [5] -11.2% | [6] 20.3%

OC(COc1cccc(C(F)(F)F)c1)CN1CCN(c2ccc(F)cc2)CC1 (stereo unspecified)
active: [1] 86.8% | [2] 88% | [3] 96.3% | [4] 88.5% | [5] 86.4% | [6] 92.2%

Cc1c([N+](=O)[O-])cc(C(C)(C)C)c(OC(=O)c2ccccc2)c1[N+](=O)[O-]
inactive: [1] 41.5% | [2] 24.7% | [3] 41% | [4] 16.3% | [5] 25.4% | [6] 20.4%

Cc1cc(C)c2c(c1)sc1n[nH]c(=S)n12
inactive: [1] 14.1% | [2] 6.7% | [3] 9.05% | [4] -11.4% | [5] -10.8% | [6] 3.95%

N/C1=C/C(=O)NC(=O)c2c(c3ccccc3oc2=O)C1
inactive: [1] -5.7% | [2] 0.9% | [3] 8.5% | [4] 5% | [5] 7.3% | [6] -29.6%

N#Cc1cc2c(N)ncnc2nc1N1CCCC1
inactive: [1] -43.7% | [2] -61.8% | [3] -13.3% | [4] -2.25% | [5] 5.35% | [6] -26.2%

C/C(=C\c1ccc(N(C)C)cc1)c1ccncc1
active: [5] 86.7%
inactive: [1] 63.3% | [2] 38.9% | [3] 68.5% | [4] 34.8% | [6] 48.2%

CC(=O)C[n+]1ccccc1
inactive: [1] -9.85% | [2] -9% | [3] -1.75% | [4] 3.75% | [5] 15.6% | [6] 14.2%

CCN(CC)CCNC(=O)c1cc(N2CCOCC2)ccn1
inactive: [1] 23.3% | [2] 11.7% | [3] 18.5% | [4] 1.05% | [5] 30.6% | [6] 45.5%

Cc1ccc2[nH]c(C(=O)O)cc2c1
inactive: [1] 31.1% | [2] -6.8% | [3] 10.8% | [4] 10.3% | [5] 9% | [6] 28.1%

CCOC(=O)c1ccc(N)nc1
inactive: [1] -3.75% | [2] -3.3% | [3] 5.35% | [4] -13% | [5] 7.95% | [6] 18.6%

CC(=O)NC(CCC(C)C)C(=O)O (stereo unspecified)
inactive: [1] -0.05% | [2] 25.2% | [3] 4.75% | [4] -13.6% | [5] 15.6% | [6] -7.35%

CCN(CC)CCC1CCCCN1CC(=O)N1c2ccccc2NC(=O)c2ccccc21 (stereo unspecified)
inactive: [1] -2.9% | [2] 2% | [3] 8.9% | [4] 8.2% | [5] -0.9% | [6] 0.25%

O=C(O)C1CCC(=O)N1Cc1c[nH]c2ccccc12 (stereo unspecified)
inactive: [1] -2.2% | [2] -7.4% | [3] -10.2% | [4] -0.15% | [5] 15.4% | [6] -10.8%

CC(=C(C#N)C#N)c1csc2ccccc12
inactive: [1] 9.1% | [2] 14.8% | [3] -4.35% | [4] -34.5% | [5] -14.8% | [6] 21.9%

CCc1ccc(-c2cc(-c3ccc(CC)cc3)cc(-c3ccc(CC)cc3)c2)cc1
inactive: [1] 20.1% | [2] -10.1% | [3] -18.9% | [4] 0.3% | [5] -4.7% | [6] 7.95%

Cc1cc(C)nc(NS(=O)(=O)c2ccc(NC(=O)c3ccc(Cl)c4c(Nc5ccc(S(=O)(=O)N=C(N)N)cc5)c5ccccc5nc34)cc2)n1
inactive: [1] 28% | [2] 27% | [3] 20.1% | [4] 29.7% | [5] 23.2% | [6] 31.4%

O=C1NC(N2CCOCC2)=N/C1=C\c1cccs1
inactive: [1] -8.45% | [2] 5.05% | [3] 13.2% | [4] 32.3% | [5] 1.05% | [6] -34%

CN(C)CCS(=O)(=O)c1ccc(Cl)cc1
inactive: [1] 38.9% | [2] 14.6% | [3] 14.4% | [4] 16.5% | [5] 9.85% | [6] 20.6%

O=C(NCCCl)Nc1c(Cl)cccc1Cl
inactive: [1] -4.6% | [2] 14.3% | [3] 6% | [4] -18.6% | [5] 1.8% | [6] -4.2%

CC1OCC(O)C(C(O)C(=O)CN(Cc2ccccc2)Cc2ccccc2)O1 (stereo unspecified)
inactive: [1] 10.2% | [2] 15.6% | [3] 8.65% | [4] 8.55% | [5] 5.75% | [6] 9.55%

CCCCCCCCCCCCN1CCCC(O)C1 (stereo unspecified)
inactive: [1] 66.8% | [2] 60.8% | [4] 56.4%
active: [3] 74.4% | [5] 70.6% | [6] 78.1%

COC(=O)C(CC(C)C)NC(=O)C(CC(N)=O)NC(=O)C(NC(=O)OCc1ccccc1)C(C)C (stereo not drawn) (Cbz-Val-Asn-Leu-OMe; configuration not given here)
inactive: [1] 38.1% | [2] 24.5% | [3] 8.9% | [4] 14.7% | [5] 9.3% | [6] 36.5%
